The source made the active and inactive calls. Unless noted, how the calls were made is not given here.

Drawing on PubChem BioAssay, this text covers z-score and composite z-score for nine compounds.

The nature of test [1]: A549 cell viability effects, profiling panel, calcein-AM fluorescence, 48 h, basal (AID 1162). Further: test concentration not given here. The conditions noted are these: higher = more signal.
A short description of test [2]: adipocyte viability effects, profiling panel, cell-based, 3T3-L1 adipocytes, calcein-AM fluorescence, 48 h, basal (AID 1163). Further: test concentration not given here. The conditions noted are these: 3T3-L1 adipocytes viability, higher = more signal.
The nature of test [3]: HepG2 cell viability effects, profiling panel, calcein-AM fluorescence, 48 h, basal (AID 1164). Further: test concentration not given here. The conditions noted are these: higher = more signal.
Test [4] can be described thus: MM1S cell viability effects, profiling panel, calcein-AM fluorescence, 48 h, basal (AID 1165).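 Further: viability of MM1S multiple myeloma cells under basal unstimulated conditions; test concentration not given here.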 Conditions: higher = more signal.
Test [5] in a line: basal RPMI8226 viability, no added stimulus, profiling panel, cell-based, calcein-AM fluorescence, 48 h, PK04 Diversity Set (AID 1166).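 Further: cells grown under basal conditions without added stimulus; test concentration not given here.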 Conditions: RPMI8226 myeloma viability, higher = more signal.
Test [6] in a line: basal HepG2 mitochondrial membrane potential changes, profiling panel, cell-based, JC-1 fluorescence, 24 h, 100 nL compound (AID 1167). Further: test concentration not given here. The conditions noted are these: higher = more signal.
A short description of test [7]: basal 3T3-L1 adipocyte mitochondrial potential changes, profiling panel, cell-based, JC-1 fluorescence, 3T3-L1 adipocytes, 24 h, 100 nL compound (AID 1168). Further: test concentration not given here. The conditions noted are these: JC-1 mitochondrial fluorescence, higher = more signal, called active from +8 up or from −8 down.
The nature of test [8]: basal RPMI8226 mitochondrial membrane potential changes, profiling panel, cell-based, JC-1 fluorescence, 24 h, 100 nL compound (AID 1169). Further: test concentration not given here. The conditions noted are these: RPMI8226 myeloma, JC-1 mitochondrial potential fluorescence, higher = more signal.
A short description of test [9]: basal MM1S mitochondrial membrane potential changes, profiling panel, cell-based, JC-1 fluorescence, 24 h, 100 nL compound (AID 1170). Further: test concentration not given here. Conditions: higher = more signal.
Test [10] can be described thus: A549 lung cancer cell viability effects, profiling panel, resazurin fluorescence, 24 h, PK04 Diversity Set (AID 1171). Further: test concentration not given here. Conditions: higher = more signal, called active from +8 up or from −8 down.
Test [11] in a line: HepG2 liver cancer cell viability effects, profiling panel, resazurin fluorescence, 24 h, PK04 Diversity Set (AID 1172). Further: test concentration not given here. The conditions noted are these: higher = more signal. (The colour change of resazurin is a common sign of viable cells or microbes.)
Test [12] can be described thus: basal S. cerevisiae growth modulation, no modifier, primary screen, OD600, strain BY4716, 24 h, basal condition (AID 1173). The conditions noted are these: OD600, 24 h, higher = more signal, called active from +8 up or from −8 down.
The nature of test [13]: MM1S myeloma cell viability, profiling panel, resazurin fluorescence, basal, 24 h, PK04 Diversity Set (AID 1174).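 Further: MM1S multiple myeloma cell line; test concentration not given here.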 Conditions: higher = more signal, called active from +8 up or from −8 down.
Test [14] concerns the target Dihydroorotate dehydrogenase (quinone), mitochondrial (Plasmodium falciparum (isolate 3D7)) (UniProt Q08210). In words: PfDHODH enzyme inhibitors, primary screen, biochemical, C-terminal His tag, absorbance 600 nm (AID 1175).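 Further: recombinant parasite enzyme with a five histidine tag at its C terminus; test concentration not given here.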 The conditions noted are these: DCIP absorbance 600 nm, higher = more signal, called active from +8 up or from −8 down.
A short description of test [15]: P. aeruginosa biofilm formation inhibitors, primary screen, strain PAO1, LB-PBS medium, absorbance 600 nm (AID 1176). Further: test concentration not given here. Conditions: P. aeruginosa PAO1 growth/biofilm, A600, 12 h; higher = more signal.
The nature of test [16]: S. cerevisiae RM11-1a growth modifiers, primary screen, strain RM11-1a, OD600, basal, 24 h (AID 1177).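 Further: cultures grown under basal conditions with no added stressor; test concentration not given here.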 The conditions noted are these: OD600, 24 h, higher = more signal, called active from +8 up or from −8 down.
A short description of test [17]: E. coli acrAB mutant growth effects, primary screen, E. coli filamentation inducers, strain DRC39, OD650, 24 h (AID 1178).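 Further: growth measured as culture turbidity by optical density at 650 nm; test concentration not given here.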 Conditions: higher = more signal, called active from +8 up or from −8 down.
Test [18] is described as follows: E. coli acrAB mutant growth effects, primary screen, E. coli filamentation inducers, strain DRC39, OD650, 48 h (AID 1179).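 Further: screen aims at cell division blockers that make cells filament.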 Conditions: E. coli DRC39 delta-acrAB growth, higher = more signal, called active from +8 up or from −8 down.
Test [19] can be described thus: RPMI8226 myeloma cell viability, profiling panel, resazurin fluorescence, basal, 24 h, PK04 Diversity Set (AID 1180).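 Further: RPMI8826 multiple myeloma cell line at 5000 cells per well; test concentration not given here.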 The conditions noted are these: higher = more signal.
Test [20] deals with E3 ubiquitin-protein ligase XIAP (Homo sapiens) (UniProt P98170). The test can be described thus: XIAP binders, primary screen, biophysical, small-molecule microarray, fluorescence 635 nm (AID 1181).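 Further: score merges 667 nm emission and signal to noise over triplicate slides.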 The conditions noted are these: small-molecule microarray binding, higher = more signal.
Sequence of E3 ubiquitin-protein ligase XIAP (Homo sapiens) (P98170 whole entry, looked up): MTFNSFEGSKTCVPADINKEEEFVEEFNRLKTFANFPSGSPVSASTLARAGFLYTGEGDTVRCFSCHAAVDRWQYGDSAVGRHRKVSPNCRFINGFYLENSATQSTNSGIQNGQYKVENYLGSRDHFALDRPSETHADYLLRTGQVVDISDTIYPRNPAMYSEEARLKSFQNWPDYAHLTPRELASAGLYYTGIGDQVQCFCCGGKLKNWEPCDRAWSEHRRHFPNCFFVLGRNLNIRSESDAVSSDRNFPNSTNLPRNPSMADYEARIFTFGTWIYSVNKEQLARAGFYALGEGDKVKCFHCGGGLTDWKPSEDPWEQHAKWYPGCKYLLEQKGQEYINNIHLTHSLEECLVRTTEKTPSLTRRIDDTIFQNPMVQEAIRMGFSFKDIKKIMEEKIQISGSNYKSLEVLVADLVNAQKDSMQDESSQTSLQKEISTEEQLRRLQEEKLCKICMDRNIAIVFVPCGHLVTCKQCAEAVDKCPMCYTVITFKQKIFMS

Sequence of Dihydroorotate dehydrogenase (quinone), mitochondrial (Plasmodium falciparum (isolate 3D7)) (Q08210 whole entry, looked up): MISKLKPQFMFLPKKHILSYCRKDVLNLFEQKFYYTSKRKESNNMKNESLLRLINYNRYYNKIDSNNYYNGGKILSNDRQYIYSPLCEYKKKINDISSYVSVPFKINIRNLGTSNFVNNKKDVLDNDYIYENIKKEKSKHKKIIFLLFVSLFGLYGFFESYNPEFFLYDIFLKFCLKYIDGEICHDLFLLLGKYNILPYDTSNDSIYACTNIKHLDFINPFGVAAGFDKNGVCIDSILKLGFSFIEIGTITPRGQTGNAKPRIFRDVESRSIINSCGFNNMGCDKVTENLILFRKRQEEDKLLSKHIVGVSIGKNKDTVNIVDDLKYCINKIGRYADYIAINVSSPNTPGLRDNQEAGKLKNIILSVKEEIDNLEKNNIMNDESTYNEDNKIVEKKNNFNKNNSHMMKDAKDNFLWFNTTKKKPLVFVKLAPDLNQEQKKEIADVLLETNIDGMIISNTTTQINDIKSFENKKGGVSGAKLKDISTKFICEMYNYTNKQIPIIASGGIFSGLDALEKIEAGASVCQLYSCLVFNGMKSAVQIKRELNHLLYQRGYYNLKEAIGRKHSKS

Consider `Cc1ccc(S[C@]2(C(=O)NC(C)C)CC(=O)N(Cc3cc(C(F)(F)F)cc(C(F)(F)F)c3)[C@@H]2c2ccc(CO)cc2)cc1`, for which the z-score in test [1] is 0.15; in test [2] it was -0.312; in test [3], -0.286; in [4], 0.395; in [5], 0.392; in [6] it was -0.387. In addition, the z-score in [7] was -0.5 (inactive); in test [8], -0.555; in test [9], -0.129; in test [10], 0.271 (inactive); in test [11], -0.489; in test [12], -1.33 (inactive). In addition, the z-score is 0.528 (inactive) in [13]; 0.31 (inactive) in test [15]; -0.656 (inactive) in test [16]; -0.0813 (inactive) in test [17]; -0.229 (inactive) in [18]; 0.483 in test [19]. Also, the composite z-score in test [14] was -1.06 (inactive); in [20] it was -0.0125.

`CCOC(=O)C[C@H]1[C@H](OC(=O)c2ccc(C(=O)c3ccccc3)cc2)[C@@H](NC(=O)C2CCCCC2)c2cc(OCCCO)ccc2N1C(=O)c1ccc2ccccc2n1`: the z-score is 0.123 in test [1]; 0.347 in test [2]; 2.23 in [3]; -0.436 in test [4]; 1.31 in test [5]; 1.9 in test [6]. Also, the z-score in [7] is 1.45 (inactive); in test [8], 0.592; in test [9], -0.543; in [10], -0.0397 (inactive); in [11], 0.547; in test [12] it was -0.108 (inactive). The z-score is 0.491 (inactive) in test [13]; -0.312 (inactive) in test [15]; 0.86 (inactive) in [16]; 0.297 (inactive) in [17]; 0.991 (inactive) in [18]; 0.0839 in test [19]. The composite z-score in [14] was -1.63 (inactive); in [20] it was -0.0141.

On to `COCCOC(=O)N1C(=O)[C@@]2(c3cc(C#CC4(O)CCCCCC4)ccc31)[C@H](c1ccc(O)cc1)N1[C@H](c3ccccc3)[C@H](c3ccccc3)OC(=O)[C@H]1[C@@H]2C(=O)N1CCN(c2ncccn2)CC1`, for which the z-score is -0.98 in test [1]; 0.284 in test [2]; 0.278 in test [3]; -1.61 in test [4]; -1.16 in test [5]; -0.81 in [6]. For the same compound, the z-score in test [7] was -0.912 (inactive); in [8] it was -0.406; in test [9], -0.091; in test [10], 0.435 (inactive); in test [11] it was 0.0439; in test [12], -0.31 (inactive). For the same compound, the z-score was -0.705 (inactive) in test [13]; 0.654 (inactive) in test [15]; 0.326 (inactive) in test [16]; -0.462 (inactive) in [17]; 0.0188 (inactive) in [18]; -0.528 in test [19]. The composite z-score is 0.244 (inactive) in [14] and 0.0487 in test [20].

`[N-]=[N+]=Nc1ccccc1C[C@]1(C(=O)N2CCOCC2)COC(c2ccc(OCCCO)cc2)=N1`: the z-score in test [1] is 0.462; in test [2], 1.31; in test [3], -0.603; in test [4], -1.43; in [5], -0.314; in [6], 0.943. The z-score in test [7] was -0.491 (inactive); in test [8], -0.571; in test [9], 0.615; in test [10], 1.63 (inactive); in test [11] it was 1.27; in test [12] it was -3.78 (inactive). Also, the z-score in [13] was 0.632 (inactive); in test [15] it was -0.537 (inactive); in test [16], -0.85 (inactive); in [17], 1.08 (inactive); in [18], 0.906 (inactive); in test [19], 1.02. Moreover, the composite z-score was 0.265 (inactive) in test [14] and 0.138 in test [20].

On to `CN(C)CCCCCCNC(=O)[C@@H]1C[C@@H]2C(=O)N3CCC[C@H]3C(=O)N2[C@@H]1c1cccc(OCCO)c1`, for which the z-score is -0.84 in [1]; -0.314 in test [2]; -0.679 in test [3]; -0.592 in [4]; -0.156 in [5]; -1.06 in test [6]. Further, the z-score in [7] is 0.444 (inactive); in [8] it was 0.605; in test [9], 0.784; in [10], -0.954 (inactive); in test [11], -2.4; in [12], 0.451 (inactive). Besides, the z-score is -0.727 (inactive) in test [13]; -0.267 (inactive) in test [15]; 0.363 (inactive) in test [16]; 0.0047 (inactive) in test [17]; -0.391 (inactive) in test [18]; -0.946 in test [19]. For the same compound, the composite z-score in test [14] is -0.595 (inactive); in test [20] it was -0.0062.

On to `C=CCNC(=O)[C@H]1[C@@H]2C(=O)O[C@@H](c3ccccc3)[C@@H](c3ccccc3)N2[C@@H](c2ccccc2OCCO)[C@]12C(=O)N(C(=O)OCCOC)c1ccc(C#CC3(O)CCCCCC3)cc12`, for which the z-score in test [1] is -0.293; in [2] it was 0.905; in test [3], -0.0307; in test [4] it was -3.15; in [5] it was -4.56; in test [6], -0.341. The z-score was 1.18 (inactive) in [7]; -1.14 in test [8]; -1.7 in test [9]; -2.4 (inactive) in [10]; -0.536 in test [11]; -0.0911 (inactive) in [12]. Further, the z-score was -3.39 (inactive) in test [13]; 2.42 (inactive) in test [15]; 0.0382 (inactive) in [16]; 0.0979 (inactive) in [17]; 0.975 (inactive) in test [18]; -4.17 in [19]. Further, the composite z-score is -1.12 (inactive) in [14] and -0.259 in test [20].

Consider `COc1ccc([Si](C)(C)[C@@H]2[C@@H](CC(=O)N(CCO)Cc3ccccc3)O[C@]3(C(=O)N(Cc4cccc(N5CCCCC5=O)c4)c4ccccc43)[C@H]2C)cc1`, for which the z-score was -1.2 in [1]; 0.579 in test [2]; -2.56 in test [3]; -1.43 in test [4]; -3.89 in test [5]; 0.56 in test [6]. In addition, the z-score is 1.15 (inactive) in [7]; -0.654 in test [8]; -1.26 in test [9]; -1.6 (inactive) in [10]; -0.369 in test [11]; 0.594 (inactive) in [12]. Moreover, the z-score in test [13] is -1.72 (inactive); in test [15], 1.63 (inactive); in test [16] it was 2.63 (inactive); in [17] it was 0.899 (inactive); in test [18] it was 0.246 (inactive); in test [19], -1.74. The composite z-score is -1 (inactive) in test [14] and -0.138 in test [20].

Take `CCOc1cc(C(O)C2C=CC3C(=O)NC(=O)C3N2Nc2ccc(Cl)cc2Cl)ccc1O` (stereo not given): the z-score in test [1] was -1.33; in test [2], -0.337; in test [3] it was -0.672; in test [4] it was -0.433; in test [5], -0.236; in test [6], -1.19. In addition, the z-score is -1.05 (inactive) in test [7]; -0.76 in test [8]; 0.172 in [9]; -0.873 (inactive) in [10]; -1.37 in test [11]; 0.203 (inactive) in [12]. Also, the z-score in test [13] is -2.35 (inactive); in test [15] it was 1.4 (inactive); in test [16], 0.358 (inactive); in [17], -0.748 (inactive); in test [18], -0.75 (inactive); in test [19] it was -1.68. In addition, the values for the composite z-score in test [14] and in [20] were 0.0681 (inactive) and 0.659, respectively.

As to `C=CCN1C(=O)[C@]2(CCS(=O)(=O)c3ccccc3)N=C(c3ccc(OCCCO)cc3)O[C@@H]2c2ccccc21`, the z-score in test [1] was 0.776; in [2], 0.142; in test [3], 0.504; in test [4], -0.0236; in test [5] it was 0.716; in [6], 0.452. Besides, the z-score was 1.42 (inactive) in test [7]; -0.156 in test [8]; 0.615 in [9]; -2.52 (inactive) in test [10]; -0.735 in test [11]; 0.383 (inactive) in test [12]. Further, the z-score is -1.36 (inactive) in test [13]; 0.218 (inactive) in test [15]; 0.742 (inactive) in [16]; 0.7 (inactive) in test [17]; 0.916 (inactive) in test [18]; -1.96 in test [19]. Besides, the composite z-score in test [14] was -0.756 (inactive); in [20], 0.0738.
